From PubChem
This is a sample that favours compounds with a hit; in the whole collection about 1.8% have one here.
LYPLA2 inh = blocks human lysophospholipase 2, a PME1 counter-screen; recombinant LYPLA2, FP-Rh probe fluorescence polarization; inhibition, % at 5.9 µM; 320,000 compounds, 0.38% hits;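 active = inhibition above the screen-wide mean plus 3 SD, limit set per campaign, cut at about 26% in these data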
PAD4 FP inh = inhibitors of human PAD4. inhibition, % at 6.36 µM. Q9UM07. recombinant PAD4, RCA probe fluorescence polarization. 330,000 compounds, 0.41% hits;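 active = percent inhibition above a cutoff equal to the mean of all tested compounds plus 3 SD, cut at about 15% in these data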
Fam108B inh = Fam108B inhibition, counter-screen for RBBP9 inhibitors; AID 1947; inhibition, % at 9.51 µM; 300,000 compounds, 0.33% hits; recombinant Fam108B, FP-Rh probe fluorescence polarization;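 active = inhibition above the screen mean inhibition plus 3 SD, computed separately per campaign, cut at about 18% in these data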;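 also: inhibitors lower polarization as less probe binds the enzyme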
LYPLA1 inh = LYPLA1 (human) inhibition in PME1 counter-screen | O75608 | 320,000 compounds, 0.16% hits | inhibition, % at 5.9 µM | AID 2174 | recombinant LYPLA1, FP-Rh probe fluorescence polarization;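 active = inhibition above the mean of all tested compounds plus 3 SD, set per campaign, cut at about 14% in these data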;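 also: inhibitors block serine hydrolase probe labeling of LYPLA1 so polarization falls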
Target sequence (O75608 whole entry, looked up): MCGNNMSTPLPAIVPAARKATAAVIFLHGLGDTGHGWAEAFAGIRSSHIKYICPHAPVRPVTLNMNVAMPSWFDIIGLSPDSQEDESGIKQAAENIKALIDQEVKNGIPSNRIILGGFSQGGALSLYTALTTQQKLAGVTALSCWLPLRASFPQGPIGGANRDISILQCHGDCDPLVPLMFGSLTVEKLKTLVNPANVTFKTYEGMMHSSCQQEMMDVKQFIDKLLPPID
PME-1 primary = PME-1 (human) inhibition | 320,000 compounds, 0.53% hits | inhibition, % at 5.9 µM | Q9Y570 | recombinant PME-1, FP-Rh probe fluorescence polarization;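 active = inhibition above the campaign mean of all compounds plus 3 SD, cut at about 26% in these data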;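 also: competitive labeling of PME-1 active site by serine hydrolase directed probe; inhibitors block probe labeling so polarization falls and inhibition rises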
Target sequence (Q9Y570 whole entry, looked up): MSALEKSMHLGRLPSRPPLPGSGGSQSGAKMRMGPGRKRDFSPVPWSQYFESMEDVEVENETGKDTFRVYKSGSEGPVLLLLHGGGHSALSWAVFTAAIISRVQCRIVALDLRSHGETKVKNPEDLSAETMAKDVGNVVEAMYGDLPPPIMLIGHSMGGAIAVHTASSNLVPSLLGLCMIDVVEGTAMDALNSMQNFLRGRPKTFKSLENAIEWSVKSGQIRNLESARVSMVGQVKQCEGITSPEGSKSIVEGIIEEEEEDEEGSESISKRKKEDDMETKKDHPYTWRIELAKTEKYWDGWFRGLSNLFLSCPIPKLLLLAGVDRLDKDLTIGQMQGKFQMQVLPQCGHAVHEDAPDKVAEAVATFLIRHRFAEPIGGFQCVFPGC
GSTO1 inh = counter-screen for RBBP9 inhibitors: inhibitors of human GSTO1. recombinant GSTO1, activity-based probe fluorescence polarization. inhibition, % at 5.96 µM. 300,000 compounds, 1.1% hits. AID 1974;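 active = inhibition above the campaign mean inhibition plus 3 SD, cut at about 35% in these data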
GSTO1 confirm = GSTO1 (human) inhibition, confirmation. shares compounds with GSTO1 inh. recombinant GSTO1, probe fluorescence polarization. inhibition, % at 5.96 µM. 2,400 compounds, 54% hits. AID 2176;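 active = inhibition above the primary screen's cutoff, its mean inhibition plus 3 SD, cut at about 35% in these data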;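 also: loss of polarization as inhibitors block binding of rhodamine sulfonate ester activity probe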
GSTO1 ABPP inh = GSTO1 (human) inhibition by gel ABPP. recombinant GSTO1, gel ABPP SE-Rh probe fluorescence. 130 compounds, 30% hits. inhibition, % at 1 µM. shares compounds with GSTO1 inh. AID 463110;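 active = inhibition of the enzyme GSTO1 above about 75%, limit read from the data; inactive = inhibition below that limit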
Large screens that a line does not name were inactive (follow-up assays come after a bar, where shown).

Cn1c(=O)cc(Nc2ccccc2)[nH]c1=O	none
O=C(CSc1nnc(CNc2ccccc2)o1)c1ccc2c(c1)OCCO2	GSTO1 inh 40 | GSTO1 confirm inactive
N#CC1(c2nc3ccccc3[nH]2)CC1c1ccc2c(c1)OCO2 (stereo unspecified)	GSTO1 inh 46 | GSTO1 confirm inactive
CCc1ccc(NC(=O)Cn2c3[n+](c4c(F)c(F)ccc42)CCCCC3)cc1	GSTO1 inh 77 | GSTO1 confirm 89
COC(=O)c1cccc(-c2ccc(C(c3c(C)[nH][nH]c3=O)c3c(C)[nH][nH]c3=O)o2)c1	GSTO1 inh 59.0 | GSTO1 confirm 54.1
CC1(OC(=O)C2CCCC2)C(=O)C=C2C=C(c3ccsc3)N(C3CCCCC3)C=C2C1=O (stereo unspecified)	GSTO1 inh 43 | GSTO1 confirm inactive
COc1ccc(CCNC(=O)c2c[nH]c3ccccc3c2=O)cc1OC	none
COc1cccc(N2CC(NC(=O)C(=O)c3c(C)[nH]c4ccccc34)CC2=O)c1 (stereo unspecified)	none
C=C(C)CNC(=S)N=Nc1c(O)[nH]c2ccc([N+](=O)[O-])cc12	GSTO1 inh 42 | GSTO1 confirm 37
CCN(CC)C(=O)C1CCN(S(=O)(=O)c2ccc3c(c2)CCCN3C(=O)C2CCC2)CC1	none
CO[C@H]1C=CO[C@@]2(C)Oc3c(C)c(O)c4c(O)c(c(C=NN5CCN(C)CC5)c(O)c4c3C2=O)NC(=O)C(C)=CC=C[C@H](C)[C@H](O)[C@@H](C)[C@@H](O)[C@@H](C)[C@H](OC(C)=O)[C@@H]1C	GSTO1 inh 77 | GSTO1 confirm 70
Cc1cc(C)c(S(=O)(=O)NCc2cn3ccccc3n2)c(C)c1	GSTO1 inh 39 | GSTO1 confirm inactive
O=C(/C=C/c1ccc(O)cc1)c1ccc(NC2=C(N3CCCCC3)C(=O)c3ccccc3C2=O)cc1	GSTO1 inh 65 | GSTO1 confirm 51
CCOC(=O)c1c(-c2ccccc2)csc1NC(=O)c1cc2ccccc2oc1=O	none
Cc1ccc(C)c(S(=O)(=O)N/N=C2/CCCc3ccccc32)c1	none
COc1cccc(C(=O)NC2CCCc3ccccc32)c1OC (stereo unspecified)	none
Cc1cc(C)c2c(CCl)cc(=O)oc2c1	GSTO1 inh 64.6 | GSTO1 confirm 96.6
O=C(Nc1c(Cl)ccc2nsnc12)c1ccc([N+](=O)[O-])o1	none
O=S(=O)(c1ccccc1)N(CC1CO1)c1cccc2ccccc12 (stereo unspecified)	GSTO1 inh 75 | GSTO1 confirm 90 | GSTO1 ABPP inh inactive
CCOC(=O)C1CCCN(C2=C(NS(=O)(=O)c3ccc(Br)cc3)C(=O)c3ccccc3C2=O)C1 (stereo unspecified)	GSTO1 inh 43 | GSTO1 confirm inactive
O=C(O)CCCN1C(=O)/C(=C\c2ccccc2OCc2ccccc2)SC1=S	GSTO1 inh 39 | GSTO1 confirm 48
C/C(=N\NC(=O)c1cc(O)ccc1O)c1cccc(NC(=O)c2cccc(Cl)c2)c1	GSTO1 inh 56 | GSTO1 confirm inactive
O=c1[nH]c(CCl)nc2cc(-c3ccc(F)cc3)sc12	GSTO1 inh 97 | GSTO1 confirm 94 | GSTO1 ABPP inh 82
COC(=O)c1ccccc1NC(=O)c1ccccc1SC	GSTO1 inh 66 | GSTO1 confirm inactive
COc1ccccc1N(O)C1CC(=O)N(c2ccc(F)cc2)C1=O (stereo unspecified)	GSTO1 inh 56.7 | GSTO1 confirm inactive
Cc1c(-c2ccccc2)nc2ccccc2c1C(=O)Nc1ccncc1	none
COc1ccc(C(=O)NCC(=O)OCC(=O)Nc2cccc(S(=O)(=O)N3CCCC3)c2)cc1	none
Cc1ccc(N/C=C2\C(=O)C3(C)CCC2C3(C)C)cc1C (stereo unspecified)	none
CCC/C=C(\CCC)C(NS(=O)(=O)c1cccc2cccnc12)c1ccc(C(=O)OC)cc1 (stereo unspecified)	none
CCN1CCN(Cc2ccc(NC(=O)Nc3cccs3)cc2)CC1	none
Cc1ccc(N2C(=O)c3cccc4c(C(=O)O)ccc(c34)C2=O)cc1	none
O=C(Nc1ccccc1F)c1ccc([N+](=O)[O-])s1	GSTO1 inh 43.6 | GSTO1 confirm inactive
NC1=NC(=O)/C(=C/c2cc(Br)c(O)c(Br)c2)S1	GSTO1 inh 41 | GSTO1 confirm 81
COc1cc(N2C(=O)C=CC2=O)c(OC)cc1Cl	none
CC(OC(=O)c1cc(O)c2ccccc2c1O)C(=O)Nc1ccc(C(N)=O)cc1 (stereo unspecified)	GSTO1 inh 48 | GSTO1 confirm 56
Cc1ccc(C(=O)NCC(=O)Nc2ccc(S(=O)(=O)Nc3cc(C)nc(C)n3)cc2)cc1	none (no result: LYPLA2 inh, Fam108B inh, LYPLA1 inh, PME-1 primary, GSTO1 inh)
COc1cc(C=O)ccc1OCC(=O)NC(C)(C)C	none
O=C(CSc1cccc[n+]1[O-])c1cc2ccccc2o1	none
COc1ccc(NC(=S)NC(=O)c2ccc(Br)o2)cc1	GSTO1 inh 45 | GSTO1 confirm inactive
Cc1cc(C)c(NC(=O)CN2C(=O)NC3(CCCCC3)C2=O)c(Cl)c1	GSTO1 inh 54 | GSTO1 confirm inactive
COc1ccccc1/C=N/NC(=O)c1[nH]c(C)c(C(=O)N/N=C/c2ccccc2OC)c1C	none
COc1ccc2c(c1)c1c(n2C)[C@@H]2CC=C(CO)[C@@H](C1)N2C	none (no result: LYPLA2 inh, Fam108B inh, LYPLA1 inh, PME-1 primary, GSTO1 inh)
C=CCn1c(O)c(N=NC(=S)Nc2ccccc2C)c2cc(S(=O)(=O)N3CCOCC3)ccc21	GSTO1 inh 42 | GSTO1 confirm inactive
CC(=O)c1cc2c(cc1NC(=O)c1cccc(S(=O)(=O)N3CCN(C)CC3)c1)OCO2	GSTO1 inh 61 | GSTO1 confirm inactive
CCOC(=O)C1=C(COC(=O)c2sccc2C)NC(=O)NC1C (stereo unspecified)	none (no result: Fam108B inh, GSTO1 inh)
CCOc1ccc(Cc2nnc(SCC(=O)c3ccc(OC)cc3)o2)cc1	none
O=c1cc(-c2ccc(C3CCCCC3)cc2)[nH][nH]1	none
CC1(OC(=O)C2CCCC2)C(=O)C=C2C=C(c3ccsc3)N(CC3CC3)C=C2C1=O (stereo unspecified)	GSTO1 inh 40 | GSTO1 confirm inactive
O=C(CSc1nnc(CNC(=O)c2ccccc2)o1)Nc1ccc2c(c1)OCCO2	none
CN(C)S(=O)(=O)c1ccc(Nc2ccc(-c3ccc4c(c3)OCCO4)nn2)cc1	none
Cc1ccc(N=Cc2ccc[nH]2)c(O)c1	GSTO1 inh 38 | GSTO1 confirm inactive
COC(=O)CCCC1=CC2=C(c3ccccc3)C(=O)C(C)(OC(=O)C3CCCC3)C(=O)C2=CN1C1CCCC1 (stereo unspecified)	none
O=Cc1c(-[n+]2ccccc2)nc([O-])n1-c1ccccc1	none
CCOc1cc(CNc2ccc(O)cc2)cc(Br)c1OCc1ccccc1F	GSTO1 inh 80 | GSTO1 confirm inactive
O=C1Nc2cc(S(=O)(=O)N3CCCC3)ccc2N2CCCC12 (stereo unspecified)	none
O=C1c2ccccc2[C@@H]2C[C@H](NC34CC5CC(CC(C5)C3)C4)[C@@H](O)CCN12	none (no result: LYPLA2 inh, Fam108B inh, LYPLA1 inh, PME-1 primary, GSTO1 inh)
O=S(=O)(NCC(c1ccco1)N1CCCCC1)c1ccccc1C(F)(F)F (stereo unspecified)	none (no result: Fam108B inh, GSTO1 inh)
Cc1ccc(NC(=O)c2cccc(C(=O)Nc3ccc(C)cc3C(=O)O)c2)c(C(=O)O)c1	none
